{
  "source": "PubChem BioAssay (NCI)",
  "note": "The panel holds about 83,000 compounds, 20% with a hit somewhere; the sample as a whole holds those more often.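 Single-dose data. Exposure time 48 hours. Values below 10 considered active.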 Calls of active or inactive are those of the source. Where a SMILES comes first, the peptide text is derived from it. Bridges are numbered along the chain shown (N, C = ends). [ ]: non-standard residue; d: D form. The star is where a group is joined. ξ: configuration not given here. ξNMePhe(4-NMe2) = CNC(Cc1ccc(N(C)C)cc1)C(=O)O; Picolinoyl(3-OH) = O=C(c1ncccc1O)*; ξPip(4-oxo) = O=C1CCNC(C(=O)O)C1; Phg = N[CH](C(=O)O)c1ccccc1; Abu = CC[CH](N)C(=O)O",
  "data": [
    {"test_system": "U251 CNS", "assay": "NCI-60 one-dose screen, 48 h (100 = growth as untreated, 0 = no growth, -100 = all killed)", "conditions": "10 µM", "values": [
      {"smiles": "CCCC1(c2ccccc2)NC(=O)NC1=O", "note": "(stereo not given)", "growth": "113% (inactive)"},
      {"smiles": "O=C(NN=C1CCCCC1)C(=O)NN=C1CCCCC1", "growth": "107% (inactive)"},
      {"smiles": "CC1CCCC(CC(N)=O)CC1", "note": "(stereo not given)", "growth": "99.7% (inactive)"},
      {"smiles": "CC(=O)OC(OC(C)=O)C1CCCO1", "note": "(stereo not given)", "growth": "105% (inactive)"},
      {"smiles": "CCOc1ccc(/C=N/N=C(N)N)cc1OCC", "growth": "103% (inactive)"},
      {"smiles": "COc1ccc2c(NCCCCCCCCNc3c4ccccc4nc4cc(OC)ccc34)c3ccccc3nc2c1", "growth": "-100% (active)"},
      {"smiles": "Nc1ncnc2[nH]ncc12", "growth": "42.8% (inactive)"},
      {"smiles": "Cc1ccc(C(=O)c2ccccc2)c(C)c1", "growth": "110% (inactive)"},
      {"smiles": "O=C(c1ccc(Cl)cc1)c1ccccc1Cl", "growth": "98.3% (inactive)"},
      {"smiles": "COc1cc2c(cc1O)CC[C@@H]1C2CC[C@@]2(C)C1CC[C@@H]2O", "note": "(stereo not given in full)", "growth": "33.5% (inactive)"},
      {"smiles": "CC(=O)OCC1=CC2OC(=O)C3=COC(OC4OC(CO)C(O)C(O)C4O)C1C32", "note": "(stereo not given)", "growth": "101% (inactive)"},
      {"smiles": "CC1(C)N=C(N)N=C(N)N1c1cccc(Br)c1", "growth": "32.9% (inactive)"},
      {"smiles": "Oc1ccccc1-c1nnco1", "growth": "82.9% (inactive)"},
      {"smiles": "CO[C@H]1C[C@@H]2CC[C@@H](C)[C@@](O)(O2)C(=O)C(=O)N2CCCC[C@H]2C(=O)O[C@H]([C@H](C)C[C@@H]2CC[C@@H](O)[C@H](OC)C2)CC(=O)[C@H](C)C=C(C)[C@@H](O)[C@@H](OC)C(=O)[C@H](C)C[C@H](C)/C=C/C=C/C=C1C", "growth": "51.8% (inactive)"},
      {"smiles": "Cc1cccc(C(=O)N(C(C)C)C(C)C)c1", "growth": "92.5% (inactive)"},
      {"smiles": "CC1(C)/C(=C\\CO)C2CCC1C2", "note": "(stereo not given)", "growth": "105% (inactive)"},
      {"smiles": "CN(C)c1ccc(S(=O)(=O)O)cc1", "growth": "108% (inactive)"},
      {"smiles": "N#CSc1cc(S(N)(=O)=O)ccc1N", "growth": "101% (inactive)"},
      {"smiles": "CCC1NC(=O)C(NC(=O)c2ncccc2O)C(C)OC(=O)C(c2ccccc2)NC(=O)C2CC(=O)CCN2C(=O)C(Cc2ccc(N(C)C)cc2)N(C)C(=O)C2CCCN2C1=O", "note": "(stereo not given) (tested in a mixture with another compound) ({Picolinoyl(3-OH)}-T[Abu]P[ξNMePhe(4-NMe2)][ξPip(4-oxo)][Phg]; ester 1-C; configuration not given here)", "growth": "64.9% (inactive)"},
      {"smiles": "C=CCNc1ccccc1", "growth": "106% (inactive)"},
      {"smiles": "CCOC(=O)C(CCC(C)C)C(=O)OCC", "growth": "101% (inactive)"},
      {"smiles": "CC1CC(O)CC(C)(C)C1", "note": "(stereo not given)", "growth": "101% (inactive)"},
      {"smiles": "Oc1ccccc1O", "growth": "82.7% (inactive)"},
      {"smiles": "Clc1ccc(-c2n[nH]c3c2Cc2ccccc2-3)cc1Cl", "growth": "97.9% (inactive)"},
      {"smiles": "CC1OC(Oc2c(-c3ccc(O)c(O)c3)oc3cc(O)cc(O)c3c2=O)C(O)C(O)C1O", "note": "(stereo not given)", "growth": "104% (inactive)"},
      {"smiles": "O=c1[nH]nc(SC2CCCCC2)c(=O)[nH]1", "growth": "103% (inactive)"},
      {"smiles": "CC(C)C1CCCCC1O", "note": "(stereo not given)", "growth": "100% (inactive)"},
      {"smiles": "CCC(C#N)(CC)c1ccccc1", "growth": "109% (inactive)"},
      {"smiles": "CC(=O)c1ccc(C(C)(C)C)cc1", "growth": "99.6% (inactive)"},
      {"smiles": "CC(C)OC(=O)c1cc(NC(=S)OC(C)C)ccc1Cl", "growth": "96.6% (inactive)"},
      {"smiles": "Cc1cc2ccccc2c(O)c1C#N", "growth": "109% (inactive)"},
      {"smiles": "OCCN1CCOCC1", "growth": "108% (inactive)"},
      {"smiles": "CC(=O)Oc1ccc(Br)cc1C(=O)O", "growth": "105% (inactive)"},
      {"smiles": "C#CCSc1nnnn1-c1ccc(Br)c(C)c1", "growth": "81.8% (inactive)"},
      {"smiles": "c1ccc2c(c1)Sc1ccccc1S2", "growth": "93.4% (inactive)"}
    ]}
  ]
}
